Compounds with a hit are over-represented: about 12% of the library has one in this group of screens.
Pf growth 48h: P. falciparum growth inhibition at 48 hours (one generation) | P. falciparum luciferase growth in erythrocytes, 48 h | Potency, µM (doses to about 28.7 µM), inactives show at the highest dose activity change, negative = inhibition, usual class: inhibitors | hit rate 5.9% among 310,000; further: on the % scale 0 is the no-effect control and ±100 the full control effect
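Cell-based growth assay: transgenic P. falciparum expressing firefly luciferase, cultured in red cells within RPMI 1640 containing 0.5% w/v Albumax, 24 mM bicarbonate and gentamycin. A drop in luciferase activity indicates inhibition.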
Pf growth 96h: P. falciparum growth inhibition at 96 hours; Potency, µM (titrated, usually from 28.7 µM), for the others: at the top dose activity change, negative = inhibition, most hits filed as inhibitors; P. falciparum luciferase reporter growth, 96 h; AID 504834; hit rate 6.9% among 320,000; further: on the % scale 0 is the no-effect control and ±100 the full control effect
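Cell-based qHTS: luciferase-tagged P. falciparum in erythrocytes (2% hematocrit, 0.05% parasitemia final) incubated with compounds for 96 hours, 37 C, 5% CO2; luciferase detection reagent then added and luminescence measured.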
Sm TGR inh: blocks Schistosoma mansoni thioredoxin glutathione reductase. Q962Y6. purified TGR, DTNB reduction, TNB absorbance 405 nm. Potency, µM (top dose mostly 114 µM), for inactives: top-dose activity change, negative = inhibition, hits mostly inhibitors. hit rate 3% among 360,000; further: on the % scale 0 is the no-effect control and ±100 the full control effect; nearly all actives have a fitted effect of over 60% in size
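TGR 20 nM + NADPH 100 uM (dispensed conc.), cpd preinc 15 min RT; start with NADPH (500 uM addition) then DTNB (15 mM addition). Kinetic TNB absorbance, 405 nm filter. Four-parameter Hill fit across titration.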
SARS PLpro yeast: SARS-CoV PLP inhibition in yeast | S. cerevisiae expressing SARS-CoV PLpro, growth rescue | Potency, µM (titrated, usually from 32.9 µM), without a hit: at the top dose activity, positive = growth rescue, hits mostly activators | AID 485353 | hit rate 0.19% among 330,000; calls by dose curve; further: 0% is about no effect; nearly all actives have a fitted effect of over 55% in size
Starred values were filed as active, the others as inactive; [ ] = dose if it differs, or a comment. Unless noted, the call rests on the fitted dose curve; in most records, active means well fitted curve in the direction sought with a large enough effect; inconclusive means small, poorly fitted or top-dose-only effect, or another doubt; inactive means no such curve, though single readings can be large; an effect the other way counts as inactive or inconclusive. Potency means the concentration at half of the fitted maximal effect.

What do the screens show for `CCN(Cc1ccccc1)C(=O)Cn1c(=O)cc(C)c2c(C)nn(-c3cccc(F)c3)c21`?
Sm TGR inh: 2%

How did COc1ccccc1C(=O)C1CCCN(C(=O)c2cccnc2SC)C1 (stereo unspecified) do in these assays?
Pf growth 48h: 5.2µM*; Pf growth 96h: 68%; Sm TGR inh: -1%; SARS PLpro yeast: 0%

Results for CC1CN(C(=O)CCC(=O)NCCCN2CCN(Cc3ccccc3)CC2)c2cc(Cl)ccc2O1 (stereo unspecified) ?
Pf growth 48h: inconclusive; Pf growth 96h: inconclusive; Sm TGR inh: -7%; SARS PLpro yeast: -3%

Results for Cc1cccn2c(=O)c(/C=C(\C#N)c3nc4ccccc4n3C)c(Oc3ccc(Cl)cc3)nc12 ?
Sm TGR inh: 0%

Results for COc1cccc(/C=N/NC(=O)C(C)Sc2ccccc2)c1 (stereo unspecified) ?
Pf growth 48h: 12%; Pf growth 96h: 84%; Sm TGR inh: 0%; SARS PLpro yeast: 0%

What do the screens show for `Cc1nc(SCC(=O)N(CC(C)C)C2CCS(=O)(=O)C2)c2c(C)c(C)sc2n1` (stereo unspecified)?
Pf growth 48h: inconclusive; Pf growth 96h: inconclusive; Sm TGR inh: -13%; SARS PLpro yeast: 1%

How did CN1CCN(C(c2ccccc2)c2nnnn2Cc2ccccc2)CC1 (stereo unspecified) do in these assays?
Pf growth 48h: 1%; Pf growth 96h: -22%; Sm TGR inh: 2%; SARS PLpro yeast: 9%

What do the screens show for `O=C(COc1ccc(Cl)cc1)NCc1nnc(SCC(=O)Nc2ccccc2)o1`?
Pf growth 96h: inconclusive; Sm TGR inh: -1%; SARS PLpro yeast: 16%

How did NS(=O)(=O)c1ccc(CNC(=O)c2ccc(C(=O)c3ccccc3)cc2)cc1 do in these assays?
SARS PLpro yeast: -5%

How did COC(=O)c1cccc(Cn2cc([N+](=O)[O-])cn2)c1 do in these assays?
Pf growth 48h: -11%; Pf growth 96h: 3.7µM*; Sm TGR inh: 4%; SARS PLpro yeast: 1%

What do the screens show for `O=c1[nH]c(N/N=C\c2ccc3c(c2)OCO3)nc2ccccc12`?
Pf growth 48h: -76%; Pf growth 96h: -29%; SARS PLpro yeast: -1%

How did Cn1c2c(c3ccccc31)CCN1CCC[C@]21c1ccccc1 do in these assays?
Pf growth 48h: 1%[0.00184 µM]; Pf growth 96h: 8.3µM*; Sm TGR inh: -26%; SARS PLpro yeast: 0%

Results for CCOc1cc(/C=N/NC(=O)C2CCCC2)ccc1OC(C)C ?
Pf growth 48h: -14%; Pf growth 96h: 9%; Sm TGR inh: 8%; SARS PLpro yeast: -3%

What do the screens show for `Cc1noc(C)c1COc1ccccc1C(=O)NC1CCC(C)CC1` (stereo unspecified)?
Pf growth 48h: inconclusive; Pf growth 96h: 4.1µM*; Sm TGR inh: 7%; SARS PLpro yeast: -8%

How did CCCS(=O)(=O)c1nc(S(=O)(=O)c2ccc(C)cc2)c(NCCCN2CCCC2=O)s1 do in these assays?
Pf growth 48h: -16%; Pf growth 96h: 9.3µM*; Sm TGR inh: -13%; SARS PLpro yeast: -3%

Results for Cn1cc(CN2CCCC(C(=O)Nc3cccc(-n4cccn4)c3)C2)cn1 (stereo unspecified) ?
Pf growth 48h: 10%; Pf growth 96h: inconclusive; Sm TGR inh: -12%; SARS PLpro yeast: 7%

What do the screens show for `O=C(Cc1ccc(S(=O)(=O)N2CCOCC2)s1)N(Cc1ccccc1)c1ccccc1`?
Pf growth 48h: 9.3µM*; Pf growth 96h: 2.3µM*; Sm TGR inh: 0%; SARS PLpro yeast: -1%

How did CCCCc1ccc(NC(=O)Cn2cnc3c(oc4ccccc43)c2=O)cc1 do in these assays?
Sm TGR inh: 7%

What do the screens show for `CCCN(CCC)C1=N/C(=C\c2ccco2)C(=O)N1c1ccccc1`?
Pf growth 96h: -15%; Sm TGR inh: 16µM*; SARS PLpro yeast: 0%

Results for Cc1ccccc1CN1C(=O)c2ccccc2S(=O)c2ccc(C(=O)N3CCOCC3)cc21 (stereo unspecified) ?
Sm TGR inh: -14%

Results for COc1ccc(C(=O)Nc2cccc(S(=O)(=O)NC3=NCCC3)c2)cc1OC ?
SARS PLpro yeast: 1%

Results for COc1ccc(NC(=O)N2CCC(CN3CCCC3)CC2)c(OC)c1 ?
Sm TGR inh: -18%

Results for CN(Cc1ccccc1)c1nc2c(c(=O)n(C)c(=O)n2C)n1CCSc1ncccn1 ?
Pf growth 48h: 10µM*; Pf growth 96h: inconclusive; Sm TGR inh: -9%; SARS PLpro yeast: 1%

Results for Cc1ccc(Cn2c(=O)c3c(nc4n3CCN4Cc3ccco3)n(C)c2=O)cc1 ?
Pf growth 48h: 13µM*; Pf growth 96h: 33%; Sm TGR inh: -9%; SARS PLpro yeast: 21%

What do the screens show for `CC(C)Oc1ccc(CNC(=O)Cn2c(=O)c3cccn3c3cccnc32)cc1`?
Pf growth 48h: 17%; Pf growth 96h: 15µM*; Sm TGR inh: -7%; SARS PLpro yeast: -4%

Results for COc1ccc(C2=NN(C(=O)c3ccco3)C(c3cc4ccccc4nc3Cl)C2)cc1 (stereo unspecified) ?
Pf growth 48h: -11%; Pf growth 96h: 11%; Sm TGR inh: 45µM*; SARS PLpro yeast: -2%

What do the screens show for `ON1C(c2ccccc2C(F)(F)F)N(O)[C@H]2CCCC[C@H]21` (stereo partly specified)?
Pf growth 48h: 0%; Pf growth 96h: 12%; Sm TGR inh: 5%; SARS PLpro yeast: 2%

What do the screens show for `CC(CCN1CCN=C1Nc1ccccc1)c1ccccc1` (stereo unspecified)?
Pf growth 48h: 3%; Pf growth 96h: inconclusive; Sm TGR inh: 5%; SARS PLpro yeast: 4%

What do the screens show for `O=C(NCc1ccco1)c1scc2c1OCCO2`?
Pf growth 48h: -11%; Pf growth 96h: -21%; Sm TGR inh: 35µM*; SARS PLpro yeast: 11%

How did O=C(N/N=C/c1ccc(N2CCOCC2)o1)c1ccccc1[N+](=O)[O-] do in these assays?
Pf growth 48h: 2%; Pf growth 96h: 5%; Sm TGR inh: 8.9µM*; SARS PLpro yeast: 21%

Results for CC(C)CC(NC(=O)OC(C)(C)C)c1cn([C@@H](Cc2cc3ccccc3[nH]2)C(=O)N2CCN(C(=O)OC(C)(C)C)CC2)nn1 (stereo partly specified) ?
Pf growth 48h: inconclusive; Pf growth 96h: 5.2µM*; Sm TGR inh: -20%; SARS PLpro yeast: 1%

Results for O=C(NCCc1ccccc1)c1ccc(CSc2nc3ccncc3n2Cc2ccccc2F)cc1 ?
Sm TGR inh: -6%

Results for COCCNc1nc(N)c([N+](=O)[O-])c(NCC2CCCO2)n1 (stereo unspecified) ?
Pf growth 48h: -2%; Pf growth 96h: -5%; Sm TGR inh: 0%; SARS PLpro yeast: 16%

Results for CN(C1=C(NC(=O)c2ccc(Cl)cc2)C(=O)c2ccccc2C1=O)c1ccccc1 ?
Pf growth 48h: 1.9µM*; Pf growth 96h: inconclusive; Sm TGR inh: -25%; SARS PLpro yeast: -24%

Results for COc1ccc(CCNC(=O)c2ccc3c(c2)CCN3S(C)(=O)=O)cc1OC ?
Sm TGR inh: -4%

Results for Cc1ccc(-n2cc(CNCCN3CCOC3=O)c(-c3cccc(C)c3)n2)cc1 ?
Pf growth 48h: 42%; Pf growth 96h: -30%; Sm TGR inh: 22µM*; SARS PLpro yeast: -1%

Results for N#Cc1c(N)sc(=S)c2c1CCN(Cc1ccccc1)C2 ?
Pf growth 48h: 10µM*; Pf growth 96h: 130%; Sm TGR inh: inconclusive; SARS PLpro yeast: -21%
